Sampled rows, rich in hits. Any-hit rate of the full collection: about 6.5%.
NADH coupling: inhibitors of PK/LDH coupling enzymes, profiling panel, artefact control, biochemical, MLSMR library. AID 774, 2007. coupled PK/LDH NADH assays, four targets. IC50, µM (highest dose often 10 µM), without a hit: at the highest dose inhibition. 0.02% of 65,000 active;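 active = single-dose screening hits from any of four coupled enzyme assays that gave an IC50 when retested across doses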;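 note: the DPM-DC format reads NADH fluorescence rather than 340 nm absorbance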
A340 absorber: compound light absorbance at 340 nm, profiling panel, artefact control, biochemical, MLSMR library, data from PS, PMK, MK assays; fold change at 10 µM; compound absorbance at 340 nm, fold over control; 65,000 tested, under 10 active; AID 708, 2007;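 active = at 10 µM dose, initial 340 nm absorbance at least 2 fold that of control wells; inactive = change under 2 fold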;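 note: initial absorbance extrapolated from kinetic A340 decline of NADH oxidation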
Spn MK inh: S. pneumoniae MK inhibitors, primary screen, biochemical, PK/LDH-coupled NADH absorbance; AID 555, 2006; inhibition, % at 10 µM; purified MK, PK/LDH-coupled NADH absorbance 340 nm; 0.48% of 65,000 active;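 active = ranked among the strongest by inhibition in the single 10 µM screen, a fixed top-ranked set picked for dose follow-up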
Autofluor 339: intrinsic fluorescence of library compounds, ex339/em460 – biochemical, MLSMR library, data from DPM-DC assay, artefact control, profiling panel. 5.5% of 65,000 active. fluorescence fold increase at 10 µM. compound autofluorescence, ex339/em460 nm, NADH buffer; stronger effect = higher value; 1 = no-compound wells, NADH background. AID 709, 2007;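 active = at 10 µM, mean starting fluorescence two-fold or more over control wells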;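 note: signal is the first read of a kinetic run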
PMK inhibit: S. pneumoniae PMK inhibitors, primary screen, biochemical, mevalonate pathway, pilot trial included | inhibition, % at 10 µM | purified PMK, PK/LDH-coupled NADH absorbance 340 nm | 0.49% of 65,000 active;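 active = top-ranked compounds by inhibition in the single 10 µM screen, taking a fixed number of the strongest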;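 note: 0% = full reaction with DMSO carrier and 100% = background rate without enzyme reaction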
Spn DPM-DC inh: S. pneumoniae DPM-DC inhibitors, primary screen, biochemical, PK/LDH-coupled NADH fluorescence; calls only at 10 µM; purified DPM-DC; diphosphomevalonate decarboxylase (Streptococcus pneumoniae D39); AID 556, 2006; 0.49% of 65,000 active;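 active = the 320 compounds with the highest percent inhibition in the single-dose primary screen, excluding strongly autofluorescent ones, cut at about 32% in these data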;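 note: kinetic rate of NADH fluorescence loss reporting ADP formed by the decarboxylase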
Active calls of the source: *; i = inactive; · = no result shown; + = active, no number.

SMILES	NADH coupling	A340 absorber	Spn MK inh	Autofluor 339	PMK inhibit	Spn DPM-DC inh
CCc1c(C)c(C#N)c2nc3ccccc3n2c1Nc1c(C)n(C)n(-c2ccccc2)c1=O	15.0%	1.04	10.0	0.69	0.0	+
CC(C)Cn1c(N)c(C(=O)NCCN2CCOCC2)c2nc3ccccc3nc21	5.0%	0.99	12.0	2.93*	7.0	·
COc1ccc(S(=O)(=O)N2CCN(c3nc4ccccc4nc3-n3nc(C)cc3C)CC2)cc1	7.0%	1.02	12.0	1.23	8.0	i
Cc1cc(Nc2cccc(F)c2)nc(-c2ccccc2O)n1	4.0%	1.06	6.0	1.33	5.0	i
CCOc1ccccc1OCCCCN1CCCC1	9.0%	1.02	50.0*	1.04	0.0	i
Cc1cc(=O)oc2cc(OCc3nnc(-c4ccccc4Br)o3)ccc12	9.0%	1.02	5.0	4.51*	12.0	·
Cc1cc2c(=O)n(CC(=O)N3CCN(c4ccc(F)cc4)CC3)cnc2s1	5.0%	1.01	0.0	1.11	14.0	i
CNc1nnc(-c2ccncc2)s1	12.0%	1.07	10.0	4.35*	14.0	·
O=C(O)CSc1nnc(-c2ccncc2)n1C1CCCCC1	7.0%	1	12.0	1.06	8.0	i
Cc1ccccc1N(CC(=O)NCC1CCCO1)C(=O)C1(C)CC(=O)N=C2C=CC=CN21 (stereo unspecified)	6.0%	0.99	17.0	3.3*	12.0	·
COc1ccc2[nH]c(C(=O)O)c(CCNC(C)=O)c2c1	12.0%	1.01	3.0	2.49*	11.0	i
O=C(Cn1cnnn1)OCC(=O)c1ccc(Cl)s1	9.0%	1.02	0.0	2.3*	14.0	i
CCOC(=O)N1CCN(S(=O)(=O)c2ccc(C(=O)Nc3nc4c(s3)CC(C)CC4)cc2)CC1 (stereo unspecified)	14.0%	1.05	13.0	4.57*	15.0	·
COCCCn1c2nc3ccccc3nc2c2c(=O)n(CC3CCCO3)cnc21 (stereo unspecified)	7.0%	1.12	13.0	2.32*	0.0	·
COn1c(C)c(C(C)=O)c2c3nonc3ccc21	15.0%	1	11.0	3.02*	14.0	i
CCCCS(=O)(=O)c1sc2nc3c(cc2c1N)CCCC3	8.0%	1.06	10.0	3.34*	6.0	·
Cc1cccc(NS(=O)(=O)c2ccccc2)n1	4.0%	1.07	6.0	2.11*	1.0	·
O=C(C(c1ccccc1)c1ccccc1)N1CCN(Cc2ccncc2)CC1	13.0%	1.03	34.0	1.1	4.0	i
Cc1nc2ccccc2n1-c1nc(-c2ccco2)cc(C(F)(F)F)n1	5.0%	1.1	3.0	1.77	13.0	i
CCCCn1nc(NC(=O)c2cccs2)c2cc3ccccc3nc21	10.0%	1.02	14.0	2.24*	5.0	·
COc1ccccc1-c1ccc(C(=O)O)o1	9.0%	1.04	0.0	3.3*	12.0	i
COc1ccc(CC(=O)Nc2cccc(C(=O)O)c2C)cc1	7.0%	1.05	9.0	1.07	4.0	i
CCOC(=O)C1=C(C)Nc2nc(SC)nn2C1c1ccc(C(=O)OC)cc1 (stereo unspecified)	3.0%	1	2.0	1.16	6.0	i
O=C1C(=O)N(CCCN2CCOCC2)C(c2ccccn2)/C1=C(\O)c1ccc2c(c1)OCCO2 (stereo unspecified)	9.0%	1.01	15.0	1.04	11.0	i
Cc1cc(NCCCN2CCOCC2)n2c(nc3ccccc32)c1C#N	15.0%	1.02	22.0	5.05*	8.0	·
SMILES	NADH coupling	A340 absorber	Spn MK inh	Autofluor 339	PMK inhibit	Spn DPM-DC inh
COc1ccc(C2C=C(C)Nc3nc(SC)nn32)cc1 (stereo unspecified)	8.0%	1.03	8.0	5.07*	8.0	·
CCn1cc(C2Nc3ccccc3C(=O)N2O)c(C)n1 (stereo unspecified)	3.0%	1	7.0	1.21	12.0	i
Cc1cccc(NS(=O)(=O)c2cccc3cccnc23)n1	4.0%	1.07	10.0	1.09	1.0	i
CCc1cc2c(=O)c(-c3nc4ccccc4n3C)c(COCC(=O)O)oc2cc1O	3.0%	1.13	3.0	1.47	1.0	i
COc1cccc(-c2cc(C(=O)Nc3cc(C)n(Cc4ccc(Cl)cc4)n3)no2)c1	2.0%	0.99	1.0	1.05	8.0	i
CCc1cc2c(=O)c(-c3nc4ccccc4n3C)c(C)oc2c(CN2CCN(C)CC2)c1O	17.0%	1.13	6.0	3.53*	5.0	+
COc1cc(NS(=O)(=O)c2ccc(NC(=O)C34CC5CC(CC(C5)C3)C4)cc2)ncn1	3.0%	0.99	1.0	1.08	9.0	i
NC(=O)c1cnn2c(C(F)(F)F)cc(-c3ccc(F)cc3)nc12	8.0%	1.06	7.0	2.06*	12.0	i
CN1CCN(C(=O)CN(c2cccc(Cl)c2)S(=O)(=O)c2ccccc2)CC1	6.0%	1	8.0	1.08	9.0	i
CCOC(=O)CCc1c(C)c2ccc(OCC(=O)OC(C)C)cc2oc1=O	5.0%	1.04	4.0	3.69*	6.0	·
N#CCCCSc1nnc(-c2ccc(Cl)cc2)n1-c1ccccc1	1.0%	1.07	2.0	1.07	1.0	i
CS(=O)(=O)N(CC(=O)N1CCN(Cc2ccccc2)CC1)C1CCCCC1	8.0%	1.05	17.0	1.1	0.0	i
CC(C)OC(=O)CC(=O)CSc1nc2c(cc1C#N)CCC2	13.0%	1.04	8.0	3.69*	18.0	·
CN(C(=O)c1cccc(C#N)c1)c1nnc(C2CCOC2)s1 (stereo unspecified)	7.0%	1.04	0.0	1.02	21.0	i
Cn1c(=O)oc2cc(S(=O)(=O)NCCC(=O)NCCc3ccccc3)ccc21	1.0%	1.01	0.0	0.96	3.0	i
Cc1nc2c(c(=O)n1Cc1ccccc1Cl)c1nc3ccccc3nc1n2Cc1ccco1	7.0%	1.07	13.0	2.33*	7.0	i
CCOc1ccc(CN2CCN(c3cc(C)nc4c5c(C)cc(C)nc5nn34)CC2)cc1	2.0%	1	6.0	3.06*	4.0	·
N#Cc1nc(Cc2cccc3ccccc23)oc1NCc1ccc(F)cc1	3.0%	1.01	9.0	1.09	1.0	i
O=C(COC(=O)c1ccccc1Nc1ccccc1)NCc1ccco1	4.0%	0.99	0.0	1.33	12.0	i

Assay outcomes (PubChem BioAssay)
